# Assay results from PubChem BioAssay (NCI).
# About 83,000 compounds went through this panel and 20% of them were active in at least one assay; those are over-represented in the sample as a whole.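 Step 1: grow cells in 96-well plates. Step 2: add test compound at a single concentration. Step 3: incubate 48 h. Step 4: record percent growth.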 Unmarked numbers belong to inactive results. The source made the active and inactive calls. How the source made its calls: active means growth percent below 10; inactive means the rest.
# Legend:
# Test in all cases: NCI-60 one-dose screen, 48 h (100 = growth as untreated, 0 = no growth, -100 = all killed)
# Settings in all cases: 10 µM unless noted
# SR leukemia = tested on: SR leukemia
# RPMI-8226 leukemia = tested on: RPMI-8226 leukemia
# OVCAR-8 ovarian = tested on: OVCAR-8 ovarian
# OVCAR-5 ovarian = tested on: OVCAR-5 ovarian
# OVCAR-4 ovarian = tested on: OVCAR-4 ovarian
# SK-OV-3 ovarian = tested on: SK-OV-3 ovarian
# IGROV1 ovarian = tested on: IGROV1 ovarian
# OVCAR-3 ovarian = tested on: OVCAR-3 ovarian
# HS 578T breast = tested on: HS 578T breast
# NCI/ADR-RES ovarian = tested on: NCI/ADR-RES ovarian
SMILES,growth (SR leukemia),growth (RPMI-8226 leukemia),growth (OVCAR-8 ovarian) [%],growth (OVCAR-5 ovarian) [%],growth (OVCAR-4 ovarian) [%],growth (SK-OV-3 ovarian) [%],growth (IGROV1 ovarian) [%],growth (OVCAR-3 ovarian) [%],growth (HS 578T breast) [%],growth (NCI/ADR-RES ovarian) [%]
CC/C(=C(/c1ccc(Cl)cc1)c1ccc(OCCN2CCCCC2)cc1)c1ccc(OC)cc1,-22.2% (active),-10.5% (active),65.9,65.4,69.3,94.9,80.5,66.4,85.3,71.8
C/C(=N\O)c1ccc(Cl)cc1,78.1%,107%,88.6,118,109,108,155,113,90.4,108
Cn1cc(-c2csc(-c3c[nH]c4ccc(Br)cc34)n2)c2ccnc(Cl)c21,31.6%,51.4%,63.8,114,53.6,78.1,65.9,77.4,68.7,65.6
O=C(/C=C/c1cn(-c2ccccc2)nc1-c1ccc(Cl)cc1)c1ccc(F)cc1,40.8%,67.5%,80.6,99.3,71.9,82.6,81.1,78.8,95.7,69.8
CCN(CC)c1ccc(\C=N/N=C(N)/C(N)=N\N=C/c2ccc(N(CC)CC)cc2)cc1,87.6%,99%,99,126,110,102,105,115,103,101
COc1cc2c(c(OC)c1OC)CCC(c1cccc(C(=O)Nc3ccc(C#N)cc3)c1)O2 (stereo not given),16.9%,14.4%,28.5,79.3,35.3,73.2,68.9,65.6,72.3,19
Nc1c(C(=O)Nc2ccncc2)sc2nc3c(cc12)C(O)CCC3 (stereo not given),84.1%,89.3%,98.7,97.2,114,98,103,119,118,105
CNC(=O)c1[nH]cc(-c2ccc(OC)cc2)c1-c1cc(OC)c2c(c1OC)OCO2,102%,108%,98.7,95.8,96.4,99.9,87.4,100,115,95.8
COCCNC(=O)Nc1ccc2nc(-c3cccs3)c(-c3cccs3)nc2c1,67%,92.1%,93.4,87.9,98.2,98.8,89,106,93.6,90.1
COC(=O)[C@]1(C)CCC[C@]2(C)[C@H]3C[C@H]4C(C(C)C)=C[C@]3(CC[C@H]21)[C@@H]1C(=O)CC[C@H](OCCC#N)[C@@H]14,58.9%,68%,99.2,129,77.3,109,67.3,81.5,79.9,77.8
CCSc1nc2scc(C)c2c(=O)[nH]1,101%,101%,99.3,99.8,96.7,98.5,102,107,95.5,102
O=C1Nc2ccc(C(=O)O)cc2/C1=N/c1nnc(Sc2ccccc2)s1,87.8%,99.1%,98.8,113,111,109,99.7,105,96.8,110
Cc1ccc(Nn2c(SCC(=O)Nc3nc(-c4ccccc4)cs3)nc(C)c2C)cc1,72.6%,55.8%,55.5,81.8,32,64.1,86,78.5,106,34.4
